hERG blockade data for 33 molecules are collected here from PubChem BioAssay AID376 (PDSP, 2006).

Among all 2,000 compounds or so, about 250 (12%) were called active. Rule as the data show it: active = hERG blockade below about -20% or above about 20%; inactive = in between. For the sample, actives were picked, then their nearest neighbours and some compounds at random.

In this test the target is Voltage-gated inwardly rectifying potassium channel KCNH2 (Homo sapiens) (UniProt Q12809). In words: KCNH2 potassium channel function modulators, cell-based (AID 376).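 Also: 0% = buffer alone and 100% = reference blocker.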 The note with it: hERG-expressing cells, channel activity single-concentration screen; concentration not given here. (In general: The hERG channel carries a current that helps repolarise heart muscle cells.)
Voltage-gated inwardly rectifying potassium channel KCNH2 (Homo sapiens), sequence (Q12809 whole entry, looked up): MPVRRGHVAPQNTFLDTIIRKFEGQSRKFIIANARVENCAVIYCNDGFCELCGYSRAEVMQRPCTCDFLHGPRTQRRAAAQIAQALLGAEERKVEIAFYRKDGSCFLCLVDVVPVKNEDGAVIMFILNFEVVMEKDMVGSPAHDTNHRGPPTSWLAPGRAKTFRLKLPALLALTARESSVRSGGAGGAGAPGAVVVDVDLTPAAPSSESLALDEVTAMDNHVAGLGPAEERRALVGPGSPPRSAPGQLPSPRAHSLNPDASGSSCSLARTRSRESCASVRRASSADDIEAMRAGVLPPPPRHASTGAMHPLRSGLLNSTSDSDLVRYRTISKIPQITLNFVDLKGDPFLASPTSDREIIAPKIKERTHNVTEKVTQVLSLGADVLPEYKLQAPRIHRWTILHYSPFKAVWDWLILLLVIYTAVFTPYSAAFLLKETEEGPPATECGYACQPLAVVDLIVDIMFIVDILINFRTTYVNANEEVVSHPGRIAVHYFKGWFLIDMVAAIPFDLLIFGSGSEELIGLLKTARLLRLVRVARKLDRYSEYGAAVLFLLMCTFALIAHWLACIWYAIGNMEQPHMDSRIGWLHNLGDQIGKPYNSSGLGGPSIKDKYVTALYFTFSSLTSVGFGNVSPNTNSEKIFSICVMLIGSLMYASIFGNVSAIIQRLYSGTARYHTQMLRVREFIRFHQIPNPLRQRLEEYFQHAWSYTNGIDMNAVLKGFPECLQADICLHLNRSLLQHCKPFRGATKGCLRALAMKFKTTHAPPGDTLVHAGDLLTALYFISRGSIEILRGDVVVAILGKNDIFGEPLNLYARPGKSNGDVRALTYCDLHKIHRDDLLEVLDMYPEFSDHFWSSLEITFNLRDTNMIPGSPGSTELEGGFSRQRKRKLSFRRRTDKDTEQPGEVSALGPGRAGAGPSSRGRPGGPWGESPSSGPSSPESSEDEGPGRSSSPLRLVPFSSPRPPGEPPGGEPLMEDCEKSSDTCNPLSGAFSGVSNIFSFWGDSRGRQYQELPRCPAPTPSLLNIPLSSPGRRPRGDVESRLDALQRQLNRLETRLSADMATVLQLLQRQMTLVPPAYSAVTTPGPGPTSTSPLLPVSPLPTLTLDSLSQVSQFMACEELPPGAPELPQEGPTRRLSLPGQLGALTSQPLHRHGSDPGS
Turning to `NCCNS(=O)(=O)c1ccc(N)cc1`, the hERG blockade was 2.62% (inactive).

With `c1ccc(-c2cnc(-c3ccc(-c4ncc(-c5ccccc5)o4)cc3)o2)cc1`, the hERG blockade is -6.76% (inactive).

Turning to `CC1=NN(C(=O)c2ccncc2)C(=O)C1N=Nc1ccc2ccccc2c1` (stereo not drawn), the hERG blockade was 21.5% (active).

Regarding `Cc1ccc(N=Nc2c(O)c3ccccc3[nH]c2=O)c(S(=O)(=O)N(C)C)c1`, the hERG blockade is 7.5% (inactive).

Turning to `Cn1c(=O)c2[nH]c(CCCCC(=O)O)nc2n(C)c1=O`, the hERG blockade is -14.9% (inactive).

Consider `Oc1ccc2ccccc2c1Cc1c(O)ccc2ccccc12`, for which the hERG blockade was 8.8% (inactive).

As for `O=C(O)c1ccc(S(=O)(=O)N=Nc2c(O)[nH]c3ccccc23)cc1`, the hERG blockade is -4.01% (inactive).

With `CCCn1cnc2c(SCc3ccc(Cl)cc3)nc(N)nc21`, the hERG blockade was -2.91% (inactive).

For `CCCn1cnc2c(SCC(=O)O)nc(N)nc21`, the hERG blockade is 4.79% (inactive).

For the molecule `O=C1Nc2ccccc2C1=Nc1ccc(S(=O)(=O)Nc2nccs2)cc1`, the hERG blockade was -2.12% (inactive).

On to `O=C(O)c1nc2nc(Cl)c(Cl)nc2[nH]1`, for which the hERG blockade is 6.64% (inactive).

Turning to `CCN(CC)CC[n+]1ccc2c(C)c3[nH]c4ccc(O)cc4c3c(C)c2c1`, the hERG blockade is 45.4% (active).

Consider `O=C1C2C3C=CC(C2C(=O)N1CN1CCSCC1)C1C2C(=O)N(CN4CCSCC4)C(=O)C2C31` (stereo not drawn), for which the hERG blockade was 7.62% (inactive).

As for `O=C(O)Cc1cccc2c(=O)cc(-c3ccccc3)oc12`, the hERG blockade was -7.46% (inactive).

With `CC(NC(=O)c1ccccc1)(C(=O)O)C(=O)O`, the hERG blockade was -6.84% (inactive).

Turning to `CC(C)(CO)N1CCN(C(=S)Nc2ccccc2)CC1`, the hERG blockade was 0.768% (inactive).

Take `Cn1c(=O)c2[nH]c(C3CC(=O)CC(c4nc5c([nH]4)c(=O)n(C)c(=O)n5C)N3)nc2n(C)c1=O` (stereo not drawn): the hERG blockade is -8.89% (inactive).

Turning to `c1ccc(-c2ccc(-c3ccc(C4=NCCN4)cc3)o2)cc1`, the hERG blockade was 134% (active).

Turning to `Cc1ccc(N=Nc2c(O)ccc3cc(S(=O)(=O)O)ccc23)cc1`, the hERG blockade is 31% (active).

For `N#CNC(N)=Nc1ccc(Cl)cc1`, the hERG blockade is -2.36% (inactive).

With `O=C(O)C(Cc1c[nH]c2ccccc12)N1C(=O)c2ccccc2C1=O` (stereo not drawn), the hERG blockade is -13.6% (inactive).

For `NS(=O)(=O)c1cc2c(cc1Cl)=NC(CCC(=O)O)=NS=2(=O)O`, the hERG blockade was -4.14% (inactive).

Regarding `CC(C)C(=O)Cc1ccc2ccccc2n1`, the hERG blockade was -1.76% (inactive).

Take `CC(C)C(C(=O)O)N1C(=O)c2ccccc2C1=O` (stereo not drawn): the hERG blockade is 5.91% (inactive).

Take `O=C(O)c1ccc(C(=O)c2ccccc2C(=O)O)cc1C(=O)O`: the hERG blockade was 1.52% (inactive).

For `CCn1c(CCCc2nc3c([nH]2)c(=O)n(C)c(=O)n3C)nc2c1c(=O)n(C)c(=O)n2C`, the hERG blockade is 25.2% (active).

In the case of `O=C(O)c1cccc2cccc(-c3cccc4cccc(C(=O)O)c34)c12`, the hERG blockade was -6.19% (inactive).

Turning to `O=C(O)CC12CC3CC(CC(O)(C3)C1)C2`, the hERG blockade is -8.63% (inactive).

`Cc1c[n+](=O)c2ccccc2n1[O-]`: the hERG blockade was -5% (inactive).

With `Nc1nc(N)c(-c2cccc(C(F)(F)F)c2)c(Cc2cccc(C(F)(F)F)c2)n1`, the hERG blockade is 11% (inactive).

Take `CC(=O)Nc1ccccc1C=C1c2ccccc2-c2ccccc21`: the hERG blockade is -13.9% (inactive).

Take `Cc1ccc(C(N)=Nc2ccccc2)cc1`: the hERG blockade is 8.7% (inactive).

`O=C1CN2CCN(CC2)CC(=O)Nc2ccc(cc2)S(=O)(=O)c2ccc(cc2)NC(=O)CN2CCN(CC2)CC(=O)Nc2ccc(cc2)S(=O)(=O)c2ccc(cc2)N1`: the hERG blockade is 6.34% (inactive).
